# In PubChem BioAssay (NCI):
# This is part of a sample that, as a whole, favours compounds with a hit. Of some 83,000 tested, about 20% had one in any assay.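 Negative percent growth values reflect cell death: -40 means 40% of the cells present at the start died, and -100 means all died.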 Unmarked numbers belong to inactive results. Activity calls are given as the source filed them.
# Test system: OVCAR-8 ovarian
# Assay: NCI-60 one-dose screen, 48 h (100 = growth as untreated, 0 = no growth, -100 = all killed)
# Details: 10 µM unless noted
# Experimental: Growth inhibition of the OVCAR-8 human tumor cell line is measured as a screen for anti-cancer activity. Cells are grown in 96 well plates and exposed to the test compound for 48 hours. Compounds are tested at a single concentration, which is 10^-5 M for most compounds. The reported endpoint is percent growth (GI% or GIPRCNT), where numbers from 0 - 100% represent growth inhibition, and numbers from -100% - 0 represent cell death. For example, a value of 40 represents 60% growth inhibition. A value of 0 means no net growth occurred over the course of the experiment. A value of -40 indicates 40% of cells at the beginning of the experiment died by the end of the experiment. A value of -100 means all cells are dead at the end of the experiment.
# NCI-60 Human Tumor Cell Lines Screen was performed using the standard one-dose NCI protocol, which is described in more detail at https://dtp.cancer.gov/discovery_development/nci-60/default.htm.
# Compounds with GIPRCNT values below 10 were considered active. Activity score was based on GIPRCNT using the following formula: […]
# Score is 0 for GIPRCNT values of 100 or above, 50 for GIPRCNT values of 0, and 100 for GIPRCNT values of -100.
row,SMILES,growth
1,Cn1c(=O)c2c(nc(Br)n2CCC(=O)Nc2ccc(F)cc2)n(C)c1=O,100%
2,COc1ccc(/C=C(\C#N)c2ccccc2)cc1,92%
3,COc1cc(Oc2cc(-c3cccnc3)ccc2NC(=O)Nc2ccc(F)cc2F)cc(OC)c1OC,92.8%
4,COc1cc(C(=O)/C=C/c2cccnc2Nc2ccccc2)cc(OC)c1OC,-31.3% (active)
5,ClC1=C(Cl)C(=C2C(Cl)=C(Cl)C(Cl)=C2Cl)C(Cl)=C1Cl,97.7%
6,O=c1ccn(C2OC(CO)C(O)C2F)c(=O)[nH]1 (stereo not given),115%
7,CCOc1cc(-c2ccc[nH]2)[nH]c1/C=C1\N=C(C)C(C(=O)OC)=C1C,-45.8% (active)
8,COc1ccc2[nH]c(-c3ccccc3)cc2c1,103%
9,CCCCCCCCCCCCCCCCCc1nccn1CCO,80%
10,CSC1=Nc2c(c(C)c(-c3ccccc3)n2CCCN2CCCCC2)C2=NC(=O)C[C@H](C)N12,44.6%
11,COc1cc(/C=C/C(=O)Nc2cccnc2Nc2cc(OC)c(OC)c(OC)c2)cc(OC)c1OC,84.1%
12,N#CCCN(CCO)c1ccccc1,102%
13,O=C1NCN(CCO)CN1,99.9%
14,O=C(C(Br)Br)C(Br)C(Br)c1ccccc1 (stereo not given),88%
15,CC(C)(C)c1cc(O)c(O)c(C(C)(C)C)c1,39.8%
16,CC(=O)n1c2ccccc2c2ccccc21,100%
17,COc1ccc(-c2nn(-c3cccc(Cl)c3)cc2C2CC(c3ccccc3)=NN2C(C)=O)cc1 (stereo not given),56.3%
18,Cc1cc(O)c2c(c1)C[C@H]1[C@@H]3CC[C@H]4CC(=O)CC[C@]4(C)[C@H]3CC(=O)[C@]21C,97.4%
19,COc1ccc(-c2nc3sccn3c2-c2ccnc(S(C)(=O)=O)n2)cc1,111%
20,C=C(C)[C@@H]1C/C=C(/C=O)CC[C@@H]2O[C@@]2(C)CC/C=C(\C)CC1,105%

row,SMILES,growth
1,COc1ccc2nc(-c3ccc(-n4cncc4-c4ccc(OC)c(N)c4)cc3)sc2c1,96.8%
2,Oc1ccc(Cc2ccc(O)c(C3CC(c4ccc(Cl)cc4)=NN3)c2)cc1C1CC(c2ccc(Cl)cc2)=NN1 (stereo not given),15.8%
3,Nc1ccc(C2=Nc3cccc4cccc(c34)S2)cc1,93.6%
4,Cc1cc2c(C#N)n3c(c2cc1C)C(=O)C(c1ccccc1)Oc1ccccc1-3 (stereo not given),23.6%
5,Cc1c(C(N)=O)sc2c1C(=O)N(Cc1ccccc1)C1=NN=C(c3ccc(Cl)cc3)CN12,18.1%
6,COc1ccc(C(=O)Nc2nc(-c3ccc(Cl)cc3)cs2)cc1,103%
7,Cc1ccsc1/C=C/C1=NCCCN1C,108%
8,O=C1/C(=N/O)CCc2ccccc21,95.6%
9,CCC1=C(c2ccc(OC)cc2)C(C)(C)Oc2c1ccc(O)c2CN1CCCC1,58%
10,CC(C)[C@H]1CC[C@H]2[C@@H](CC[C@H]3[C@](C)(CN)CCC[C@]23C)C1,97.9%
11,NC(=Nc1ccccc1)SCCCCSC(N)=Nc1ccccc1,83.7%
12,COc1ccc(/C(=C2\O[C@@H]([C@H](O)CO)[C@H]3OC(C)(C)O[C@@H]23)c2cc(OC)c(OC)c(OC)c2)cc1O,107%
13,Cc1c(NCc2nnc3n(Cc4ccccc4)c(=O)c4c5c(sc4n23)CCCC5)c(=O)n(-c2ccccc2)n1C,86.3%
14,Oc1ccccc1/C=N\Nc1ccccc1,52%
15,O=C1/C(=C/c2ccc([N+](=O)[O-])s2)Oc2ccc(Br)cc21,-6.92% (active)
16,CCCc1cccc(CCC)c1O,107%
17,Clc1ccccc1[C@@H]1C[C@@H]2Cc3cc(Br)c4ccccc4c3N1O2,61.1%
18,NS(=O)(=O)c1ccc(NC2=C(Cl)C(=O)c3ccccc3C2=O)cc1,88.6%
19,Cc1cc(NCCCNc2ccnc3cc(Cl)ccc23)nc(N2CCN(C)CC2)n1,77.1%
20,COc1ccc2nc3cc(Cl)ccc3c(Nc3cc(C(C)C)c(O)cc3C)c2c1,50.4%
